PubChem BioAssay AID1159580 (chemical genetic matrix, 2015)
About 2,000 (36%) of roughly 5,500 compounds were called active. Not shown: some 18% with an inconclusive outcome. No stated cut-off is given here; in the data, active means normalized growth mostly below about 0.91 (no sharp cut-off); inconclusive means no clear call, values can overlap the other calls; inactive means mostly above about 0.92. Some of the results follow.

Experiment: chemical genetic growth profiling, strain panel (AID 1159580);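 further: tested at 20 µM; growth read once vehicle control cultures reached saturation at 30 °C; 1 = growth at the plate median or of vehicle wells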
Settings: S. cerevisiae deletion strains, growth OD

Measured: normalized growth

CC(C)Sc1c(Cl)cccc1NC(=O)Nc1ccccc1
active: locus YHR030C, strain SLT2, stronger effect = lower value 0.666 | locus YLR113W, strain HOG1, stronger effect = lower value 0.765 | locus YPL256C, strain CLN2, stronger effect = lower value 0.803
inactive: locus YAR019C, strain CDC15, stronger effect = lower value 0.971 | locus YBL105C, strain PKC1, stronger effect = lower value 0.97 | locus YBR135W, strain CKS1, stronger effect = lower value 0.96 | locus YBR136W, strain MEC1, stronger effect = lower value 0.959 | locus YBR160W, strain CDC28, stronger effect = lower value 0.962 | locus YDL017W, strain CDC7, stronger effect = lower value 0.968 | locus YDL028C, strain MPS1, stronger effect = lower value 0.962 | locus YDL101C, strain DUN1, stronger effect = lower value 0.976 | locus YDL108W, strain KIN28, stronger effect = lower value 0.966 | locus YDL132W, strain cdc53, stronger effect = lower value 0.974 | locus YDL214C, strain PRR2, stronger effect = lower value 0.871 | locus YDR052C, strain DBF4, stronger effect = lower value 0.973 | locus YDR054C, strain cdc34, stronger effect = lower value 0.959 | locus YDR226W, strain ADK1, stronger effect = lower value 0.976 | locus YDR477W, strain SNF1, stronger effect = lower value 0.867 | locus YER123W, strain YCK3, stronger effect = lower value 0.813 | locus YER133W, strain GLC7, stronger effect = lower value 0.899 | locus YFL009W, strain cdc4, stronger effect = lower value 0.97 | locus YFL029C, strain CAK1, stronger effect = lower value 0.964 | locus YFR003C, strain YPI1, stronger effect = lower value 0.957 | locus YFR019W, strain FAB1, stronger effect = lower value 0.872 | locus YFR028C, strain CDC14, stronger effect = lower value 0.963 | locus YGR040W, strain KSS1, stronger effect = lower value 0.843 | locus YGR052W, strain FMP48, stronger effect = lower value 0.937 | locus YGR092W, strain DBF2, stronger effect = lower value 0.836 | locus YHR079C, strain IRE1, stronger effect = lower value 0.898 | locus YHR082C, strain KSP1, stronger effect = lower value 0.858 | locus YHR205W, strain SCH9, stronger effect = lower value 0.788 | locus YIL147C, strain SLN1, stronger effect = lower value 0.964 | locus YJL095W, strain BCK1, stronger effect = lower value 0.803 | locus YJL128C, strain PBS2, stronger effect = lower value 0.966 | locus YJL157C, strain FAR1, stronger effect = lower value 0.895 | locus YJR016C, strain ILV3, stronger effect = lower value 0.97 | locus YJR066W, strain TOR1 (second series), stronger effect = lower value 0.915 | locus YJR066W, strain TOR1, stronger effect = lower value 0.835 | locus YKL048C, strain ELM1, stronger effect = lower value 0.874 | locus YKL067W, strain YNK1, stronger effect = lower value 0.892 | locus YKL101W, strain HSL1, stronger effect = lower value 0.891 | locus YKL193C, strain SDS22, stronger effect = lower value 0.963 | locus YKL203C, strain TOR2, stronger effect = lower value 0.891 | locus YLR133W, strain CKI1, stronger effect = lower value 0.857 | locus YLR403W, strain SFP1, stronger effect = lower value 0.863 | locus YML070W, strain DAK1, stronger effect = lower value 0.869 | locus YMR001C, strain CDC5, stronger effect = lower value 0.967 | locus YMR205C, strain PFK2 (second series), stronger effect = lower value 0.863 | locus YMR277W, strain FCP1, stronger effect = lower value 0.962 | locus YNL006W, strain LST8, stronger effect = lower value 0.975 | locus YNL020C, strain ARK1, stronger effect = lower value 0.861 | locus YNL161W, strain CBK1, stronger effect = lower value 0.975 | locus YNL183C, strain NPR1, stronger effect = lower value 0.827 | locus YNL207W, strain RIO2, stronger effect = lower value 0.965 | locus YNL222W, strain SSU72, stronger effect = lower value 0.964 | locus YNL307C, strain MCK1 (second series), stronger effect = lower value 0.771 | locus YOL078W, strain AVO1, stronger effect = lower value 0.964 | locus YOL136C, strain PFK27, stronger effect = lower value 0.86 | locus YOR061W, strain CKA2, stronger effect = lower value 0.895 | locus YOR119C, strain RIO1, stronger effect = lower value 0.935 | locus YOR231W, strain MKK1, stronger effect = lower value 0.883 | locus YOR329C, strain SCD5, stronger effect = lower value 0.966 | locus YPL031C, strain PHO85, stronger effect = lower value 0.853 | locus YPL153C, strain RAD53, stronger effect = lower value 0.867 | locus YPL204W, strain HRR25, stronger effect = lower value 0.839 | locus YPL209C, strain IPL1, stronger effect = lower value 0.973 | locus YPR025C, strain CCL1, stronger effect = lower value 0.961 | locus YPR106W, strain ISR1, stronger effect = lower value 0.964 | locus YPR111W, strain DBF20, stronger effect = lower value 0.951 | strain NNK1, stronger effect = lower value 0.942 | strain TSCII, stronger effect = lower value 0.963
